KB-3-1 tox: KB-3-1 parental cell cytotoxicity. hit rate 1.4% among 400,000. Potency, µM (doses to about 46.1 µM), most hits filed as cytotoxic. KB-3-1 viability, CellTiter-Glo ATP luminescence, 72 h. AID 1347075; note: % is set by controls: 0 for no effect and ±100 for the full control effect; nearly all actives have a fitted effect of over 60% in size
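KB-3-1 cells, DMEM (no phenol red) + 10% FBS; compound by pin transfer, 72 h, 37 °C. Readout: CellTiter-Glo luminescence after 10 min. Data normalized, curve-fitted.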
ELG1 repair inh: inhibitors of ELG1-dependent DNA repair in HEK293T cells | HEK293T ELG1-luciferase reporter, luminescence, 16 h; DNA damage induced by 5-fluorouridine | Potency, µM (series often up to 46.1 µM), without a hit: at the top dose activity change, negative = inhibition, hits mostly inhibitors | hit rate 2.3% among 330,000 | AID 504467; note: % is set by controls: 0 for no effect and ±100 for the full control effect; nearly all actives have a fitted effect of over 55% in size
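Luminescence from the luciferase reporter, measured 30 min after ONE-Glo reagent at room temperature, was the read-out. Beforehand, 2,000 cells per well were exposed for 16 hr at 37 °C to 5-fluorouridine together with compound or vehicle.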
KB-V1 MDR tox: kills drug-selected multidrug resistant KB-V1 cells | KB-V1 MDR cells viability, CellTiter-Glo, 72 h | Potency, µM (titrated, usually from 46.1 µM), usual class: cytotoxic | AID 1347076 | hit rate 3.4% among 400,000; note: % is set by controls: 0 for no effect and ±100 for the full control effect; nearly all actives have a fitted effect of over 60% in size
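Cytotoxicity via CellTiter-Glo luminescence after 72 h compound exposure at 37 degrees C. Cells: drug-selected KB-V1 line, DMEM phenol-red free plus 10% FBS. Compounds tested at multiple concentrations; normalized data fitted to concentration-effect curves.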
SW480 rereplic: induces DNA re-replication in SW480 colon adenocarcinoma cells. SW480 DNA re-replication, Hoechst DNA content imaging, 48 h. Potency, µM (doses to about 46.1 µM), inactives show at the highest dose re-replication activation, hits mostly activators. hit rate 1.8% among 340,000. AID 624297; note: % of control where 0% means no effect; nearly all actives have a fitted effect of over 55% in size
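Compounds, transferred as 23 nL by pin tool, were incubated with cells for 48 hr; DNA content per nucleus was then quantified by Hoechst staining and fluorescence plate imaging.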
MCF10A rerep: DNA re-replication induction in MCF 10a cells. Potency, µM (highest dose often 46.1 µM), without a hit: at the top dose activity, positive = re-replication, hits mostly activators. hit rate 2.9% among 350,000. AID 624296. MCF 10A DNA re-replication, Hoechst nuclear intensity, 48 h; note: % of control where 0% means no effect; nearly all actives have a fitted effect of over 50% in size
Starred values were filed as active, the others as inactive; i = inactive; ? = inconclusive; . = no result given. Shown are actives, neighbours in structure and some others; about 8.1% of the full set was active somewhere. Calls come from the whole dose curve; as a rule, active = well fitted curve in the direction sought with a large enough effect; inconclusive = small, poorly fitted or top-dose-only effect, or another doubt; inactive = no such curve, though single readings can be large; an effect the other way counts as inactive or inconclusive. Potency is the fitted concentration of half-maximal effect.

SMILES | KB-3-1 tox | ELG1 repair inh | KB-V1 MDR tox | SW480 rereplic | MCF10A rerep
O=c1c2ccccc2nc(/C=C/c2ccccc2)n1CCc1ccccc1 | i | 20.6µM* | i | 0.2% | -3.0%
C[C@@H]1COC(=O)[C@H](CC(=O)OC(C)(C)C)C/C=C\C[C@@H](CC(=O)N[C@H](CO)Cc2ccccc2)C(=O)N1 | i | 3.0% | ? | -1.8% | ?
O=[N+]([O-])c1ccc(-[n+]2ccc3ccccc3c2)c([N+](=O)[O-])c1 | 4.61µM* | ? | 5.17µM* | ? | ?
O=S(=O)(Nc1nc2ccccc2nc1Cl)c1ccc2ccccc2c1 | i | -19.3% | ? | 2.5% | 23.1µM*
COC(=O)c1sccc1NC(=O)c1cc(-c2ccc(C)cc2C)nc2ccccc12 | ? | ? | ? | 2.0% | 11.6µM*
COc1ccc(COc2ccc3c(C)cc(=O)oc3c2)cc1 | i | ? | i | -13.9% | 1.4%
CCN1CCN(C(=O)c2ccc3c(c2)N(Cc2ccc(C)cc2)CCS3)CC1 | i | -14.7% | i | ? | 3.5%
CC1CC(C)(C)CC2(C1)NC(=O)N(CC(=O)OCc1ccc(Br)cc1)C2=O (configuration not stated) | i | 11.6% | 16.4µM* | 4.0% | ?
CC(C(=O)NCc1ccccc1)n1ccc2cc(S(=O)(=O)N3CCCC3)ccc21 (configuration not stated) | i | . | i | . | .
O=C1CC(c2cccc([N+](=O)[O-])c2)c2c(ccc3ccccc23)N1 (configuration not stated) | ? | ? | 5.8µM* | ? | ?
C[N+]1(CC(=O)c2c3ccccc3cc3ccccc23)CCOCC1 | i | . | i | . | .
O=c1[nH]nc(SCCS(=O)(=O)c2ccc(F)cc2)n1-c1ccccc1 | i | 0.5% | i | 16.4% | 23.1µM*
Cc1ccc(Cn2c(=O)c3ccccc3n3c(-c4ccccc4)nnc23)cc1 | i | . | i | . | .
Cc1nnc(-c2cccc(Br)c2)c2cn(-c3ccccc3Cl)nc12 | ? | -17.3% | ? | -13.6% | 14.2%
Cn1cnnc1SCC(=O)Nc1ccc2nc(SCc3ccccc3F)sc2c1 | i | ? | 20.6µM* | -0.1% | -1.9%
O=C(COC(=O)c1ccccc1[N+](=O)[O-])NCCCc1ccccc1 | i | 4.3% | i | -15.0% | 18.4µM*
COc1cc(C(=O)N2CCCc3ccccc32)c([N+](=O)[O-])cc1OC | i | -2.1% | i | -3.5% | 16.4µM*
O=C(Nc1ccccc1)Nc1ccc(F)cc1F | i | ? | i | 8.2µM* | 21.9%
Cc1c(Cl)cccc1NC(=O)C1COc2ccccc2O1 (configuration not stated) | i | 10.3% | i | -22.2% | 20.1%
Cc1cc2ncn(-c3ncnc4sc(C)c(C)c34)c2cc1C | i | -21.7% | i | -2.6% | -3.1%
CCN(c1ccccc1)S(=O)(=O)c1ccc(OC)c(NC(=O)Cc2ccc(F)cc2)c1 | i | -18.2% | i | -27.9% | ?
Cc1ccc(C)c(N2CCN(Cc3nnnn3C3CCCCC3)CC2)c1 | i | ? | 23.1µM* | 14.3% | ?
O=S(=O)(c1ccc(-c2ccon2)s1)N1CCOCC1 | i | 31.8% | i | 0.581µM* | 19.1%
Cc1ccc(C(=O)N/C(=C\c2ccco2)C(=O)NCc2cccnc2)cc1 | i | 4.9% | i | -8.8% | 0.0%
Cc1ccc(CCNC(=O)c2ccc3c(=O)n(-c4ccccc4)c(=O)[nH]c3c2)cc1 | i | . | ? | . | .
SMILES | KB-3-1 tox | ELG1 repair inh | KB-V1 MDR tox | SW480 rereplic | MCF10A rerep
COC(=O)c1nccnc1N | i | . | i | 0.8% | -1.4%
CCOc1cc(/C=N\Nc2ncc(F)c(N3CCOCC3)n2)ccc1Oc1nc(Cl)ncc1F | i | 23.1µM* | ? | -1.8% | ?
Cc1ccc2c(c1)N(CC(=O)N(Cc1ccc3c(c1)OCO3)CC1CCCO1)C(=O)C(C)O2 (configuration not stated) | i | ? | 8.2µM* | 0.5% | 1.0%
COc1ccc(CNC(=O)CN(C(=O)CCC(=O)Nc2nccs2)c2ccc3c(c2)OCO3)cc1 | i | -4.5% | i | -2.4% | -3.0%
C#CCOC(=O)Nc1cccn(Cc2c(Cl)cccc2Cl)c1=O | 10.3µM* | -11.4% | ? | ? | ?
Cc1cc(C)c2c(=O)cc(C(=O)Nc3ccc(S(=O)(=O)N(C)Cc4ccccc4)cc3)oc2c1 | i | . | i | . | .
CCOc1ccc(Nc2nnc(SCc3nc4ccccc4c(=O)[nH]3)s2)cc1 | i | 17.5% | i | 12.7% | 10.3µM*
O=C(Nc1ccccn1)C1CCN(S(=O)(=O)c2cccs2)CC1 | i | -26.6% | ? | -7.9% | -5.4%
Cn1c(=O)c2cc(C(=O)N3CCN(c4ccc(Cl)cc4)CC3)sc2c2ccccc21 | i | . | i | . | .
CN(CC(=O)Nc1cccc(F)c1)C(=O)Cn1cnc2c1c(=O)n(C)c(=O)n2C | i | ? | i | -35.8% | -25.0%
CCCCCCCCCS(=O)(=O)N/N=C/c1cccc([N+](=O)[O-])c1 | i | -3.5% | i | 0.4% | 14.6µM*
C/C(=N\Nc1nc(C)cc(-c2ccccc2)n1)c1ccccc1 | i | ? | 6.51µM* | ? | 0.6%
Cc1ccc(C2C=C(c3ccc(F)cc3)Nc3nc(CCCO)nn32)cc1 (configuration not stated) | i | . | i | . | .
COc1cc(-c2cc(C(=O)Nc3nc4ccccc4s3)c3ccccc3n2)cc(OC)c1OC | i | 5.17µM* | i | 13.4% | ?
CCn1c(C)cc(/C=C2\NC(=O)N(Cc3ccc(Cl)cc3)C2=O)c1C | i | 5.5% | i | 14.1µM* | ?
O=C(c1ccc(CN2CCOCC2)cc1)N1CCC(Cc2ccccc2)CC1 | i | -21.7% | 20.6µM* | 0.7% | ?
COc1cc(-c2ccc3ncnc(NCc4nc(C)cs4)c3c2)cc(OC)c1OC | i | . | i | . | .
CCN1CCN(c2ccc(S(=O)(=O)N3CCCCC3)cc2NC(=O)c2ccc(F)cc2)CC1 | i | 2.4% | i | ? | 7.31µM*
COc1cccc(NC(=O)C(=O)NCCC2CCCCN2S(=O)(=O)c2cccs2)c1 (configuration not stated) | i | ? | i | 6.5% | 10.1%
CCOC(=O)C1=C(C)N(CCCC(=O)O)C(=O)NC1c1cccs1 (configuration not stated) | i | . | i | -0.4% | -14.1%
CC1(C(=O)Nc2ccc3c(c2)OCO3)Cc2c(-c3cccc(C(N)=O)c3)ccnc2O1 (configuration not stated) | 7.31µM* | . | ? | . | .
CCn1c(C)nc2cc(C(=O)n3cc(C(=O)c4cc(F)ccc4O)cn3)ccc21 | . | 5.5% | . | . | .
Cc1[nH]c2ccccc2c1/C=N/Nc1nc(Nc2ccc(F)cc2)nc(N2CCOCC2)n1 | i | 20.6µM* | i | 0.5% | 5.1%
Cc1oc(-c2ccccc2Cl)nc1CN1CCCC1c1ccc(F)cc1 (configuration not stated) | i | -12.3% | ? | 5.5% | 2.1%

Screening data as filed in PubChem.
